This note sets out measurements from PubChem BioAssay (EPA / NIEHS).

Active and inactive are the calls of the source. The calls were made as follows: active = hit-call score of the fitted dose curve at least 0.9, where 1 is the maximum; inactive = score below 0.9.

Sequence of E-selectin (Homo sapiens) (P16581 whole entry, looked up): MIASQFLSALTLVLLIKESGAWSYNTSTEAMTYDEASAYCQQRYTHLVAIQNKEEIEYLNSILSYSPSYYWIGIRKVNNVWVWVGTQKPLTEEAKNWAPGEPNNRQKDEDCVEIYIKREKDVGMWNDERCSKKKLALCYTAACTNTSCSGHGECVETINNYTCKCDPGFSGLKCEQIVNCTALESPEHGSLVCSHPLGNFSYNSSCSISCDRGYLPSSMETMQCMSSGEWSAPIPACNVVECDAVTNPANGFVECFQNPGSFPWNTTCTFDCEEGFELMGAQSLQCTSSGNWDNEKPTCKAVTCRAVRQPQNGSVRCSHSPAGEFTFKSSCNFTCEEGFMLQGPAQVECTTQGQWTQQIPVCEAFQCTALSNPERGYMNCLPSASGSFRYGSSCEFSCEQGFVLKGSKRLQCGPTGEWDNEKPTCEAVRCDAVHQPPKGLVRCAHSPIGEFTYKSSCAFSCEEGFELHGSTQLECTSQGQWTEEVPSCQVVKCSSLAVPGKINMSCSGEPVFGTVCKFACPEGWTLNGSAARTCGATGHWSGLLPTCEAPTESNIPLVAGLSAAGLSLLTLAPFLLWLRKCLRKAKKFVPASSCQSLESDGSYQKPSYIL

Read-out in the first assay: urokinase plasminogen activator (uPA), PLAU (gene 5328)
Nature of the assay: BSK_KF3CT_uPA: BioMAP Diversity Plus: KF3CT Assay for urokinase plasminogen activator (uPA) Biomarker Activity (AID 2283075). The following applies: primary human keratinocytes with fibroblasts; actives raise or lower the signal. In short, it runs like this:
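ELISA read-out of uPA 24 h after dosing human skin keratinocytes co-cultured with foreskin fibroblasts. Signal change fitted both ways relative to DMSO; sulforhodamine B on parallel cultures marks overt cytotoxicity.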
Regarding `O=C(Nc1ccccc1)Nc1ccnc(Cl)c1`, the result was inactive.

`CC1=C(C(=O)Nc2ccccc2)SCCO1`: the outcome was inactive.

As to `CCOc1cc(Oc2ccc(C(F)(F)F)cc2Cl)ccc1[N+](=O)[O-]`, the result was inactive.

For the molecule `Fc1ccc(Oc2ccnc3cc(Cl)cc(Cl)c23)cc1`, the outcome was inactive.

As for `CCCCC(CC)COC(=O)c1ccccc1C(=O)OCC(CC)CCCC` (stereo unspecified), the outcome was inactive.

Read-out in the next assay: CD40, CD40 (gene 958)
Nature of the assay: BSK_LPS_CD40: BioMAP Diversity Plus: LPS Assay for CD40 Biomarker Activity (AID 2283076). To be noted: primary human HUVEC with PBMC; actives raise or lower the signal. In short, it runs like this: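 HUVEC plus PBMC co-culture stimulated with LPS; CD40 quantified by ELISA 24 h after compound dosing. Fitting was bidirectional relative to DMSO. SRB staining of parallel cultures flagged overt cytotoxicity.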
Turning to `O=C(O)COc1nc(Cl)c(Cl)cc1Cl`, the outcome was inactive.

Take `N#Cc1nn(-c2c(Cl)cc(C(F)(F)F)cc2Cl)c(N)c1S(=O)C(F)(F)F` (stereo unspecified): the AC50 was 14.9 µM (active).

Take `CC(C)Oc1cc(-n2nc(C(C)(C)C)oc2=O)c(Cl)cc1Cl`: the AC50 is 14.8 µM (active).

Turning to `CCOP(=S)(OCC)SCn1c(=O)oc2cc(Cl)ccc21`, the AC50 was 16.6 µM (active).

Consider `CCCC1COC(Cn2cncn2)(c2ccc(Cl)cc2Cl)O1` (stereo unspecified), for which the AC50 was 20 µM (active).

Turning to `COC(=O)C=C(C)OP(=O)(OC)OC`, the result was inactive.

As to `CCNc1nc(Cl)nc(NCC)n1`, the result was inactive.

In the case of `COc1ccc(C(c2ccc(OC)cc2)C(Cl)(Cl)Cl)cc1`, the AC50 is 23.3 µM (active).

Take `CCOC(=O)C(Cl)Cc1cc(-n2nc(C)n(C(F)F)c2=O)c(F)cc1Cl` (stereo unspecified): the outcome was inactive.

Turning to `CCc1nn(C)c(C(=O)NCc2ccc(C(C)(C)C)cc2)c1Cl`, the AC50 is 24.3 µM (active).

Consider `N#CC(CCc1ccc(Cl)cc1)(Cn1cncn1)c1ccccc1` (stereo unspecified), for which the outcome was inactive.

In the case of `CN(C)C(=S)SSC(=S)N(C)C`, the AC50 is 24.7 µM (active).

On to `CNC(=S)S`, for which the AC50 was 15.7 µM (active).

Take `CON(C)C(=O)Nc1ccc(Cl)c(Cl)c1`: the result was inactive.

For the molecule `Cc1ccc(-c2c(Cl)nc(C#N)n2S(=O)(=O)N(C)C)cc1`, the AC50 is 14.9 µM (active).

For `COc1nc(NC(C)C)nc(NC(C)C)n1`, the result was inactive.

Regarding `CC(C)(C)c1ccc(CSc2cnn(C(C)(C)C)c(=O)c2Cl)cc1`, the AC50 was 8.25 µM (active).

For `COC(=O)N(OC)c1ccccc1COc1ccn(-c2ccc(Cl)cc2)n1`, the AC50 is 20 µM (active).

Regarding `N#Cc1cc(Br)c(O)c(Br)c1`, the AC50 is 9.86 µM (active).

For the molecule `COP(=S)(OC)Oc1nc(Cl)c(Cl)cc1Cl`, the result was inactive.

In the case of `CCCCNC(=O)n1c(NC(=O)OC)nc2ccccc21`, the outcome was inactive.

In the case of `CC(Oc1ccc(Cl)cc1Cl)C(=O)O` (stereo unspecified), the outcome was inactive.

As to `O=C(Nc1ccccc1)Nc1ccnc(Cl)c1`, the result was inactive.

On to `CC1=C(C(=O)Nc2ccccc2)SCCO1`, for which the result was inactive.

For `CCOc1cc(Oc2ccc(C(F)(F)F)cc2Cl)ccc1[N+](=O)[O-]`, the result was inactive.

For the molecule `Fc1ccc(Oc2ccnc3cc(Cl)cc(Cl)c23)cc1`, the AC50 is 22.8 µM (active).

Consider `CCCCC(CC)COC(=O)c1ccccc1C(=O)OCC(CC)CCCC` (stereo unspecified), for which the outcome was inactive.

Read-out in another assay: E-selectin (Homo sapiens) (UniProt P16581)
Nature of the assay: BSK_LPS_Eselectin: BioMAP Diversity Plus: LPS Assay for Eselectin Biomarker Activity (AID 2283077). The following applies: primary human HUVEC with PBMC; actives raise or lower the signal. Put shortly:
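Human umbilical vein endothelial cells co-cultured with PBMC under LPS stimulation; cell-surface E-selectin measured by ELISA 24 h after dosing. Change in either direction versus DMSO, with SRB total-protein staining in parallel cultures for cytotoxicity.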
On to `O=C(O)COc1nc(Cl)c(Cl)cc1Cl`, for which the outcome was inactive.

Take `N#Cc1nn(-c2c(Cl)cc(C(F)(F)F)cc2Cl)c(N)c1S(=O)C(F)(F)F` (stereo unspecified): the AC50 is 36.8 µM (active).

With `CC(C)Oc1cc(-n2nc(C(C)(C)C)oc2=O)c(Cl)cc1Cl`, the AC50 was 31.3 µM (active).

Regarding `CCOP(=S)(OCC)SCn1c(=O)oc2cc(Cl)ccc21`, the AC50 is 9.68 µM (active).

Take `CCCC1COC(Cn2cncn2)(c2ccc(Cl)cc2Cl)O1` (stereo unspecified): the result was inactive.

With `COC(=O)C=C(C)OP(=O)(OC)OC`, the result was inactive.

As for `CCNc1nc(Cl)nc(NCC)n1`, the result was inactive.

Take `COc1ccc(C(c2ccc(OC)cc2)C(Cl)(Cl)Cl)cc1`: the AC50 was 27.5 µM (active).

Turning to `CCOC(=O)C(Cl)Cc1cc(-n2nc(C)n(C(F)F)c2=O)c(F)cc1Cl` (stereo unspecified), the outcome was inactive.

For the molecule `CCc1nn(C)c(C(=O)NCc2ccc(C(C)(C)C)cc2)c1Cl`, the concentration at half-maximal activity (AC50) is 20 µM (active).

On to `N#CC(CCc1ccc(Cl)cc1)(Cn1cncn1)c1ccccc1` (stereo unspecified), for which the result was inactive.

On to `CN(C)C(=S)SSC(=S)N(C)C`, for which the AC50 was 28.5 µM (active).

For `CNC(=S)S`, the AC50 was 14.7 µM (active).

On to `CON(C)C(=O)Nc1ccc(Cl)c(Cl)c1`, for which the outcome was inactive.

Take `Cc1ccc(-c2c(Cl)nc(C#N)n2S(=O)(=O)N(C)C)cc1`: the AC50 was 39.2 µM (active).

Regarding `COc1nc(NC(C)C)nc(NC(C)C)n1`, the outcome was inactive.

In the case of `CC(C)(C)c1ccc(CSc2cnn(C(C)(C)C)c(=O)c2Cl)cc1`, the outcome was inactive.

Turning to `COC(=O)N(OC)c1ccccc1COc1ccn(-c2ccc(Cl)cc2)n1`, the concentration at half-maximal activity (AC50) is 6.89 µM (active).

With `N#Cc1cc(Br)c(O)c(Br)c1`, the outcome was inactive.

`COP(=S)(OC)Oc1nc(Cl)c(Cl)cc1Cl`: the AC50 was 32.5 µM (active).

For `CCCCNC(=O)n1c(NC(=O)OC)nc2ccccc21`, the result was inactive.

For the molecule `CC(Oc1ccc(Cl)cc1Cl)C(=O)O` (stereo unspecified), the result was inactive.

Turning to `O=C(Nc1ccccc1)Nc1ccnc(Cl)c1`, the result was inactive.

Take `CC1=C(C(=O)Nc2ccccc2)SCCO1`: the outcome was inactive.

For the molecule `CCOc1cc(Oc2ccc(C(F)(F)F)cc2Cl)ccc1[N+](=O)[O-]`, the result was inactive.

As for `Fc1ccc(Oc2ccnc3cc(Cl)cc(Cl)c23)cc1`, the concentration at half-maximal activity (AC50) is 34.4 µM (active).

Regarding `CCCCC(CC)COC(=O)c1ccccc1C(=O)OCC(CC)CCCC` (stereo unspecified), the result was inactive.

Read-out in the next assay: Interleukin-8 (IL8), CXCL8 (gene 3576)
Nature of the assay: BSK_LPS_IL8: BioMAP Diversity Plus: LPS Assay for Interleukin-8 (IL8) Biomarker Activity (AID 2283078). To be noted: primary human HUVEC with PBMC; actives raise or lower the signal. In short, it runs like this:
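Human umbilical vein endothelial cells co-cultured with PBMC, LPS-stimulated, exposed to compound for 24 h. IL-8 quantified by ELISA; fitted in both directions against DMSO, with SRB total-protein staining of parallel cultures for cytotoxicity.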
On to `O=C(O)COc1nc(Cl)c(Cl)cc1Cl`, for which the outcome was inactive.

With `N#Cc1nn(-c2c(Cl)cc(C(F)(F)F)cc2Cl)c(N)c1S(=O)C(F)(F)F` (stereo unspecified), the AC50 is 23.4 µM (active).

`CC(C)Oc1cc(-n2nc(C(C)(C)C)oc2=O)c(Cl)cc1Cl`: the AC50 is 31.5 µM (active).

`CCOP(=S)(OCC)SCn1c(=O)oc2cc(Cl)ccc21`: the concentration at half-maximal activity (AC50) is 16.9 µM (active).

With `CCCC1COC(Cn2cncn2)(c2ccc(Cl)cc2Cl)O1` (stereo unspecified), the result was inactive.

On to `COC(=O)C=C(C)OP(=O)(OC)OC`, for which the result was inactive.

For `CCNc1nc(Cl)nc(NCC)n1`, the outcome was inactive.

For `COc1ccc(C(c2ccc(OC)cc2)C(Cl)(Cl)Cl)cc1`, the AC50 is 25 µM (active).

For the molecule `CCOC(=O)C(Cl)Cc1cc(-n2nc(C)n(C(F)F)c2=O)c(F)cc1Cl` (stereo unspecified), the outcome was inactive.

Consider `CCc1nn(C)c(C(=O)NCc2ccc(C(C)(C)C)cc2)c1Cl`, for which the AC50 was 20 µM (active).

As for `N#CC(CCc1ccc(Cl)cc1)(Cn1cncn1)c1ccccc1` (stereo unspecified), the result was inactive.

Take `CN(C)C(=S)SSC(=S)N(C)C`: the AC50 is 26.5 µM (active).

Regarding `CNC(=S)S`, the AC50 is 20.8 µM (active).

`CON(C)C(=O)Nc1ccc(Cl)c(Cl)c1`: the outcome was inactive.

Turning to `Cc1ccc(-c2c(Cl)nc(C#N)n2S(=O)(=O)N(C)C)cc1`, the AC50 was 27.6 µM (active).

Turning to `COc1nc(NC(C)C)nc(NC(C)C)n1`, the result was inactive.

In the case of `CC(C)(C)c1ccc(CSc2cnn(C(C)(C)C)c(=O)c2Cl)cc1`, the AC50 was 3.16 µM (active).

As to `COC(=O)N(OC)c1ccccc1COc1ccn(-c2ccc(Cl)cc2)n1`, the AC50 was 3.97 µM (active).

With `N#Cc1cc(Br)c(O)c(Br)c1`, the result was inactive.

Regarding `COP(=S)(OC)Oc1nc(Cl)c(Cl)cc1Cl`, the result was inactive.

Regarding `CCCCNC(=O)n1c(NC(=O)OC)nc2ccccc21`, the outcome was inactive.

Consider `CC(Oc1ccc(Cl)cc1Cl)C(=O)O` (stereo unspecified), for which the result was inactive.

For `O=C(Nc1ccccc1)Nc1ccnc(Cl)c1`, the AC50 is 15 µM (active).

Turning to `CC1=C(C(=O)Nc2ccccc2)SCCO1`, the outcome was inactive.

Turning to `CCOc1cc(Oc2ccc(C(F)(F)F)cc2Cl)ccc1[N+](=O)[O-]`, the AC50 was 11 µM (active).

On to `Fc1ccc(Oc2ccnc3cc(Cl)cc(Cl)c23)cc1`, for which the AC50 is 28.8 µM (active).

For `CCCCC(CC)COC(=O)c1ccccc1C(=O)OCC(CC)CCCC` (stereo unspecified), the AC50 is 3.22 µM (active).

As usually defined, the AC50 is the midpoint of the concentration-response curve, whichever way the signal moves.
